According to PubChem BioAssay AID489043 (National Center for Advancing Translational Sciences (NCATS), 2010):
Records with an inconclusive call do not appear. Activity calls are given as the source filed them. The call rests on the fitted dose curve; in most records, active means well fitted activation curve with a large enough effect; inconclusive means small, poorly fitted or top-dose-only effect; inactive means flat fitted curve, though single readings scatter.

Target: Relaxin receptor 2 (Homo sapiens) (UniProt Q8WXD0)
Sequence (Q8WXD0 whole entry, looked up): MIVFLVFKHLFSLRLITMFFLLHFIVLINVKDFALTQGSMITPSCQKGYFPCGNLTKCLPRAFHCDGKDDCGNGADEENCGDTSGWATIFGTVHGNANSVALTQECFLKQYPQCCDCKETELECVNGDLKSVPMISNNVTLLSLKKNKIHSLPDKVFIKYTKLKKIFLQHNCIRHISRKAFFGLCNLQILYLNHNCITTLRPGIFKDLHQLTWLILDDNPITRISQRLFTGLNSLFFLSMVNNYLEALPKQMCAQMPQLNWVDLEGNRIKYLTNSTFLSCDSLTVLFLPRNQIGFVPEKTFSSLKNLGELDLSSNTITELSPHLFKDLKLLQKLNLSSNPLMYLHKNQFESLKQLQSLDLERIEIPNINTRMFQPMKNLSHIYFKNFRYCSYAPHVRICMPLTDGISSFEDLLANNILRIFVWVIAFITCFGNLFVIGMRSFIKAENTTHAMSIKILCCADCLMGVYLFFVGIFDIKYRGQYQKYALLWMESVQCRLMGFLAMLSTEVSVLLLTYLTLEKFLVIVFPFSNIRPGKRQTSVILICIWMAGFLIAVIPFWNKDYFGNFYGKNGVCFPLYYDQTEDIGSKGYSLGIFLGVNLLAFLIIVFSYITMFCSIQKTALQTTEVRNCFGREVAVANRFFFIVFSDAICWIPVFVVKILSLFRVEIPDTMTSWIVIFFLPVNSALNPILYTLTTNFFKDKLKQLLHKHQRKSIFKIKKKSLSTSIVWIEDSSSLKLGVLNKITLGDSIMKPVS
Assay: qHTS Assay for Agonists of the Relaxin Receptor RXFP1: RXFP2 Hit Validation; further: nearly all actives have a fitted effect of over 65% in size
Details: HEK293 RXFP2 cAMP TR-FRET, 30 min; series mostly up to 115 µM; activation: at the top concentration
Summary of the method: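 TR-FRET cAMP read-out in lysed HEK293 RXFP2 cells, normalized to buffer (basal) and 29 nM porcine relaxin (100%). Compounds 30 min, 37C, with Ro 20174 present. EC50 via standard Hill equation.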
Potency means the concentration at half of the fitted maximal effect.

activation, inactive:
O=C(Nc1ccccc1C(=O)O)c1ccc(NC(=O)C2CC2)cc1 -15%
Cc1ccc(C(=O)Nc2ccccc2C(N)=O)o1 -1.39% [at 125 µM]
Cn1c(N)c(C(=O)CSc2nnc(NC3CCCCC3)s2)c(=O)n(C)c1=O -14.8%
O=C(Nc1ccccc1C(=O)N1CCNCC1)c1ccco1 -3.31% [at 125 µM]
Cc1ccc(CN(C)C(=O)c2ccccc2NC(=O)c2ccccc2)o1 -1.29% [at 125 µM]
Cc1cccc(C(=O)Nc2ccccc2C(=O)NCc2ccco2)c1 13% [at 125 µM]
O=C(Nc1ccccc1C(=O)N1CCN(c2ccccc2)CC1)c1ccco1 -2.96% [at 125 µM]
CCc1nn(CC(=O)NCCCN2CCOCC2)c(=O)c2cc3sccc3n12 22.1%
CC(C(=O)Nc1cccnc1)n1cc([N+](=O)[O-])cn1 (configuration not stated) 24%
CCNc1nc(NCC)nc(N(C)/N=C/c2ccco2)n1 7.92%
O=C(Nc1ccccc1C(=O)NCCc1ccc(O)cc1)c1ccco1 3.59% [at 125 µM]
CC(C)n1cnc2c(N(C)c3cccc(Cl)c3)nc(N(CCO)CCO)nc21 -4.45%
O=C(Nc1ccccc1C(=O)Nc1ccc(F)cc1)c1ccco1 3.88% [at 125 µM]
CC(C)C(=O)Nc1ccc(Nc2ccccc2)cc1 -2.4%

Potency, active:
CCC1(C)Cc2c(sc3c2c2ncnn2c2nnc(SCC(=O)NCc4ccco4)n32)CO1 (configuration not stated) 8.7 µM
N#CCCSc1ncnc2c1oc1ccccc12 19.4 µM
NS(=O)(=O)c1ccc(CCNC(=O)C2CCN(c3ncnc4c3nc3n4CCCCC3)CC2)cc1 38.9 µM
Cc1nnc(Nc2ccc(S(N)(=O)=O)cc2)c2ccccc12 34.6 µM
CCc1ccc(-c2nc3ccc(Br)cc3c(C(=O)O)c2C)s1 4.35 µM
CCCCn1c(SCC(=O)N2CCOCC2)nc2c1c(=O)n(C)c(=O)n2C 38.9 µM
Cc1ccnc(NS(=O)(=O)c2ccc(N3C(=O)c4ccccc4C3=O)cc2)n1 18.8 µM
COC(=O)c1cc(CN2C(=O)c3ccccc3C2=O)c(O)c([N+](=O)[O-])c1 38.9 µM
CCOc1ccc2cc(C#N)c(SCC(=O)NC(C)CC)nc2c1 (configuration not stated) 6.15 µM
O=[N+]([O-])c1cccc(CSc2nnc3ccccn23)c1 34.6 µM
Cc1nc2scc(C)n2c(=O)c1S(=O)(=O)N1CCN(c2ccccn2)CC1 30.9 µM
Nc1ncnc2c1ncn2C1OC(CO)C(O)C1O (configuration not stated) 7.76 µM
CCOC(=O)N1CCN(S(=O)(=O)c2c(C)nc3scc(C)n3c2=O)CC1 30.9 µM
Cc1ccccc1OCC(=O)Nc1sc(C(=O)Nc2cccc(C)c2C)c(C)c1C#N 6.9 µM
O=C(OCc1nc2ccsc2c(=O)[nH]1)c1cccc(S(=O)(=O)N2CCOCC2)c1 34.6 µM
COC(=O)Cn1cnc2c(C#N)c3n(c2c1=O)CCCCC3 9.77 µM
Nc1c(Cl)cc(-c2[nH]c3cc(C(=O)NCCO)ccc3c(=O)c2O)cc1Cl 34.6 µM
CCN(CC)S(=O)(=O)c1ccc2c(c1)nc(SCc1nc3ccsc3c(=O)[nH]1)n2CC 0.275 µM
